Screening data (PubChem BioAssay)
KCNQ2 pot: KCNQ2 (rat) channel potentiation; O88943; CHO-K1 KCNQ2, FluxOR thallium flux fluorescence; stronger effect = higher value; B-score at 10 µM; 310,000 tested, 0.54% active;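 active means fluorescence ratio B-score at least 3 SD of library B-scores, with initial fluorescence B-score within 3 of them, cut at about 5.3 in these data; same plate scores as AID 2156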;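 further: B-score of peak minus minimum over baseline fluorescence ratio after K+ and Tl+ stimulus; positive B-score means potentiation of KCNQ2 with more thallium influx and brighter signal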
KCNQ2 block: KCNQ2 (rat) channel inhibition | O88943 | CHO-K1 KCNQ2, FluxOR thallium flux, 20 min; stronger effect = lower value | B-score at 10 µM | 310,000 tested, 1.1% active;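 active means fluorescence ratio B-score at most minus 3 library SDs, with starting brightness B-score within 2 library SDs, cut at about -5.5 in these data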
Kir21 confirm: confirmation of mouse Kir2.1 potassium channel inhibitors | 2,300 tested, 41% active | Kir2.1-expressing cells, FluxOR thallium flux fluorescence; stronger effect = lower value | Tl flux remaining, % of negative control (stronger effect = lower value), % at 10 µM | shares compounds with KCNQ2 pot;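 active means Primary-screen hit whose thallium flux fell at least 3 control SD below untreated wells in both duplicates, with normal baseline fluorescence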;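 further: 0% = blank wells without stimulus and 100% = stimulated no-compound controls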
Target sequence (P35561 whole entry, looked up): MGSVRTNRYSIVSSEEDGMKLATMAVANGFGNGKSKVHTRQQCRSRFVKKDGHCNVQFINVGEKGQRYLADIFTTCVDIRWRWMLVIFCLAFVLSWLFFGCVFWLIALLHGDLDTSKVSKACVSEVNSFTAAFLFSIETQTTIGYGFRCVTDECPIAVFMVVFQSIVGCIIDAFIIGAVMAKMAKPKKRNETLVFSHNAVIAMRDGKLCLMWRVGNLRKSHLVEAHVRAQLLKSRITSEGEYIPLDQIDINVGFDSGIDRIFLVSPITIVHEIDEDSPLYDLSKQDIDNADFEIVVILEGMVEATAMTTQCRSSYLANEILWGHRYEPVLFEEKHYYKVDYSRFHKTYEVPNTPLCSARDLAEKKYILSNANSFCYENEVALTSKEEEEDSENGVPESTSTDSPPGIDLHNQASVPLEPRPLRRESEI
HEK293 ctr: alters thallium flux in parental HEK293 cells, Kir2.1 counter-screen; shares compounds with KCNQ2 pot; FluxOR thallium flux fluorescence; 0% = unstimulated blank wells; FluxOR signal as % of negative control (100 = no effect), % at 10 µM; 2,300 tested, 19% active;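 active means dye signal at least 3 control SD above or below untreated wells in both duplicates, raw fluorescence within 3, either direction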;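 further: percent is based on the flux ratio of peak minus minimum fluorescence over baseline F0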
CHO-K1 Tl ctr: alters thallium flux in parental CHO-K1 cells, KCNQ2 counter-screen. shares compounds with KCNQ2 pot. FluxOR thallium flux fluorescence; zero = vehicle mean+3SD, 100% = vehicle-minus-blank window. activity increase over 3SD of controls, % at 10 µM. 1,200 tested, 43% active. AID 2282;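 active means signal rise of at least 3 SD above the untreated control mean, in both duplicate wells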;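 further: counter screen of KCNQ2 potentiator hits so any rise reflects channel-independent effects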
KCNQ1 sel pot: human KCNQ1 counter-target activity of KCNQ2 potentiators; shares compounds with KCNQ2 pot; CHO KCNQ1 stable, FluxOR thallium flux fluorescence; beyond 3SD, as % of vehicle-control signal; activation over 3SD threshold, % at 10 µM; 1,200 tested, 28% active; AID 2283;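 active means fluorescence ratio rise of at least 3 SD of vehicle wells above their mean, in both replicate wells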;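 further: 0% = vehicle mean plus 3 SD and 100% = vehicle minus unstimulated blank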
KCNQ2 pot conf: rat KCNQ2 channel potentiator confirmation. shares compounds with KCNQ2 pot. CHO-KCNQ2 cells, FluxOR thallium flux fluorescence. potentiation, less the hit threshold, % at 10 µM. 1,200 tested, 68% active. AID 2287;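 active means fluorescence ratio rising 3 SD or more over the vehicle control mean in both replicates, plus primary screen hit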;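 further: peak minus minimum thallium fluorescence divided by baseline after K/Tl stimulus; 0% = vehicle mean plus 3 SD and 100% = vehicle minus unstimulated blank difference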
Kir21 spec: mouse Kir2.1 off-target activity of KCNQ2 potentiators. activity over 3SD threshold, % at 10 µM. HEK293 Kir2.1, FluxOR thallium flux fluorescence. shares compounds with KCNQ2 pot. 1,200 tested, 2% active;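 active means fluorescence ratio rise of at least 3 SD above the vehicle-control mean, seen in both replicates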;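 further: 0% = vehicle mean plus 3 SD and 100% = vehicle minus no-stimulus blank window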
KCNQ2 W236L MoA: rat KCNQ2 W236L mutant potentiation by KCNQ2 potentiators; shares compounds with KCNQ2 pot; current increase over 3SD of negative controls (%), stronger effect = higher value, % at 25 µM; 940 tested, 10% active; CHO KCNQ2-W236L, automated patch clamp current;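 active means current increase at least 3 SD of the untreated controls above them in both duplicate recordings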
* hit, by the source's call; i = inactive; x = no result shown. Sampled rows, rich in hits. Any-hit rate of the full collection: about 1.6%.

SMILES | KCNQ2 pot | KCNQ2 block | Kir21 confirm | HEK293 ctr | others
CCN(Cc1ccccc1)C(=O)CCS(=O)(=O)c1cc2c(cc1Cl)NC(=O)CO2 | x | i | x | x
CCCCOC(=O)c1ccc(NC(=S)NC(=O)c2c(Cl)cnn2CC)cc1 | 5.2 | i | x | x
CC(=O)C(Sc1nc(N2CCOCC2)nc(N2CCOCC2)n1)C(=O)Nc1ccccc1 (configuration not stated) | 6* | i | i | i | CHO-K1 Tl ctr=10*;KCNQ1 sel pot=-4;KCNQ2 pot conf=12*;Kir21 spec=-27;KCNQ2 W236L MoA=i
CCc1cc(=O)oc2cc(C)cc(OCC(=O)N3CCC(C(=O)NC(C)C)(c4ccccc4)CC3)c12 | x | i | x | x
CC(C)(C)c1nc(SCC(=O)c2ccccc2)c2ccccc2n1 | 19* | i | i | i | CHO-K1 Tl ctr=-2;KCNQ1 sel pot=52*;KCNQ2 pot conf=26*;Kir21 spec=-30;KCNQ2 W236L MoA=i
O=c1cc(-c2ccccc2)cc(-c2ccccc2)n1O | 6.6* | i | i | 334%* | CHO-K1 Tl ctr=-12;KCNQ1 sel pot=97*;KCNQ2 pot conf=14*;Kir21 spec=-18;KCNQ2 W236L MoA=i
O=C(Nc1ccccc1N1CCOCC1)c1cc2c(s1)CCCCC2 | x | i | x | x
CC(C)c1nc2sc3c(=O)[nH]c(=S)[nH]c3c2c2c1CCCC2 | 9* | i | i | 132%* | CHO-K1 Tl ctr=-18;KCNQ1 sel pot=-8;KCNQ2 pot conf=-16;Kir21 spec=-30
Cc1cccc(CC(=O)NCC2CCCCC2)c1 | 9.4* | i | i | i | CHO-K1 Tl ctr=39*;KCNQ1 sel pot=-18;KCNQ2 pot conf=28*;Kir21 spec=-27;KCNQ2 W236L MoA=i
Cc1[nH]c2ccccc2c1SCC(=O)N1CCCc2ccccc21 | x | i | 54%* | i
CC(=O)Nc1ccc(S(=O)(=O)NCCC(=O)NCC2COc3ccccc3O2)cc1 (configuration not stated) | x | i | x | x
Cc1ccc(S(=O)(=O)N2CCC(C(=O)NNC(=O)c3cccnc3)CC2)cc1 | x | i | x | x
O=C(NC1CCCCC1)C(=S)N1CCOCC1 | x | i | x | x
O=C(CSc1nc2ccc(Cl)cc2[nH]1)NCc1ccco1 | 0.53 | i | x | x
CCC(C)NC(=O)CC(NS(=O)(=O)c1ccc(NC(C)=O)cc1)C(C)C (configuration not stated) | x | i | x | x
COc1cccc(NC(=O)Nc2ccncc2)c1 | 0.23 | i | x | x
O=S(=O)(c1ccccc1F)N1CCCc2ccccc21 | 0.02 | i | 60%* | i
Nc1ccc(CSc2ccc(Cl)cc2)cc1 | 0.64 | i | x | x
CCC(C)N1CCC(Oc2ccc(C(=O)NCc3ccccn3)cc2)CC1 (configuration not stated) | x | i | x | x
Cc1cc(NC(=O)NC(=O)c2ccccc2F)no1 | 0.85 | i | x | x
Cc1ccc(C2C(/C=C3/SC(=S)NC3=O)=C(c3cccs3)Oc3ccccc32)cc1 (configuration not stated) | 5.8* | i | i | i | CHO-K1 Tl ctr=-14;KCNQ1 sel pot=-9;KCNQ2 pot conf=-9;Kir21 spec=-36
CCc1cc(-c2n[nH]c(=S)n2C(C)c2ccccc2)cs1 (configuration not stated) | 1.9 | i | 50%* | i
CC(/C=C1\SC(=S)N(NC(=O)c2ccc(C)cc2)C1=O)=C\c1ccccc1 | 9.2* | i | i | i | CHO-K1 Tl ctr=-4;KCNQ1 sel pot=-10;KCNQ2 pot conf=-20;Kir21 spec=-21
NC(=O)SCC(=O)Nc1ccc(Cl)cc1 | 6* | i | i | i | CHO-K1 Tl ctr=-10;KCNQ1 sel pot=20*;KCNQ2 pot conf=20*;Kir21 spec=-40;KCNQ2 W236L MoA=i
CCOC(=O)CSC1=C(C#N)C(c2ccc(Cl)cc2)CC(=O)N1 (configuration not stated) | 0.03 | i | 47%* | i
SMILES | KCNQ2 pot | KCNQ2 block | Kir21 confirm | HEK293 ctr | others
COc1ccccc1N1CCN(C2CCCN(C(=O)CCc3ccccn3)C2)CC1 (configuration not stated) | 0.24 | i | x | x
CCCCN(C(=O)c1cc(S(=O)(=O)N2CCCCCC2)ccc1OC)c1c(N)n(CCC)c(=O)[nH]c1=O | 0.27 | i | x | x
Cc1ccc2c(c1)N(CCC(=O)NCCCN1CCCC1)C(=O)C(C)O2 (configuration not stated) | 0.18 | i | x | x
O=C(NC(=S)N1CCc2ccccc21)c1ccc(Br)o1 | 9.8* | i | i | 399%* | CHO-K1 Tl ctr=-9;KCNQ1 sel pot=48*;KCNQ2 pot conf=75*;Kir21 spec=-15;KCNQ2 W236L MoA=i
CCN(Cc1ccccc1)C(=O)c1ccc(C(=O)N(CC)Cc2ccccc2)cc1 | x | i | x | x
COc1ccc(C(=O)COC(=O)[C@H](C)Nc2ccc(C(F)(F)F)cc2[N+](=O)[O-])cc1 | 0.01 | i | x | x
C=CCn1c(SCC(N)=O)nc2scc(-c3ccc(C)o3)c2c1=O | 5.3* | i | i | 195%* | CHO-K1 Tl ctr=22*;KCNQ1 sel pot=-17;KCNQ2 pot conf=25*;Kir21 spec=-26;KCNQ2 W236L MoA=i
O=C(Nc1cccc(C(F)(F)F)c1)c1cccnc1N1CCN(CCO)CC1 | x | i | x | x
Oc1ccc2ccccc2c1CNc1ccc(Br)cc1 | x | i | x | x
Cc1cccc(CC(=O)NCCn2c(C)cc3ccccc32)c1 | 6.9* | i | i | i | CHO-K1 Tl ctr=87*;KCNQ1 sel pot=-3;KCNQ2 pot conf=17*;Kir21 spec=-39;KCNQ2 W236L MoA=i
O=C(N/N=C/c1cccc([N+](=O)[O-])c1)C1CC(=O)N(c2ccc(F)cc2)C1 (configuration not stated) | x | i | x | x
O=C(COc1ccc(Cl)cc1Cl)OCC(=O)N1CCCc2ccccc21 | 0.48 | i | x | x
N#Cc1ccc(OCC(=O)NCC(c2cccs2)N2CCOCC2)cc1 (configuration not stated) | x | i | x | x
COc1ccc2nc(NC(=O)C3CCN(C(=O)c4ccco4)CC3)sc2c1 | x | i | x | x
Cc1nc(N)nc(N)c1CCCc1ccc(Cl)c(Cl)c1 | x | i | 37%* | 68%*
CCN(CC)C(=O)Cn1cc(C(=O)C(=O)N2CCN(c3ccc(OC)cc3)CC2)c2ccccc21 | x | i | x | x
CN(CC(O)COc1ccc(OCC(O)CN(C)C2CCCCC2)cc1)C1CCCCC1 (configuration not stated) | 0.08 | i | x | x
CNC(=O)CSc1nnc(SCCC(=O)O)s1 | 0.65 | i | x | x
CCOC(=O)CNC(c1ccccc1)c1cc(Br)ccc1NC(C)=O (configuration not stated) | x | i | x | x
